The values below come from PubChem BioAssay AID651593 (National Center for Advancing Translational Sciences (NCATS), 2012).

In all, about 1,100 compounds went through this assay and about 860 (78%) were called active. About 19% were inconclusive and are not listed. Calls follow the shape of the dose curve; as a rule, active = well fitted activation curve with a large enough effect; inconclusive = small, poorly fitted or top-dose-only effect; inactive = flat fitted curve, though single readings scatter. The set was probably picked from earlier hits. This is one part of the list.
Potency is read from the fitted curve at half-maximal effect.

The nature of the test: qHTS of Nrf2 Activators: Hit Validation in Primary Assay. Also: nearly all actives have a fitted effect of over 70% in size. As to activation: 0% is about no effect. Particulars: Nrf2/ARE reporter cell assay; Potency: activation; series mostly up to 46.1 µM; activation: at the top concentration. The text has this: Many diseases have some form of oxidative stress injury and ties to inflammation, causing a host of problems for the patient. The antioxidant response element (ARE) plays an important role in alleviating the harmful effects of oxidative stress. The antioxidant response element (ARE) is a transcriptional regulatory element involved in the activation of genes coding for a number of antioxidant proteins and detoxifying enzymes. These enzymes work in concert to protect tissues from oxidative insults and chemical toxicities in human hepatocytes and immune cells. The protective effects of ARE activation are primarily triggered through Nrf2 (NF-E2-related factor) binding to and activating AREs. It is known that Nrf2 controls the production of over 250 antioxidant and detoxification proteins (Hu et al., 2006), thereby protecting tissues by increasing cellular antioxidant content and suppressing inflammatory signaling pathways. The transcription factor Nrf2 is a central link between oxidative chemicals, such as phenolic antioxidants and electrophilic compounds, and the activation of ARE. Nrf2 levels are constitutively low as a consequence of its interaction with Keap1, which targets its degradation (Zipper and Mulcahy, 2002). Electrophiles react with key cysteine residues in Keap1, releasing Nrf2 and allowing its translocation to the nucleus. Once within the nucleus, Nrf2 complexes with coactivators such as p300, and binds to the AREs to induce gene transcription of cytoprotective enzymes, resulting in the prevention of toxicity. Activation of Nrf2 protects tissues by increasing cellular antioxidant content and suppressing inflammatory signaling pathways. Identifying novel and potent Nrf2 activators by using the AREc32 cell line to detect ARE activation by small molecules will lead to the identification and development of probes to study protective pathways in multiple tissues. These specific probes are essential to study the ARE pathway, and eventually to determine whether this pathway does activate genes that could protect against a host of diseases, including cardiovascular diseases, obesity, diabetes, Alzheimer's, and Parkinson's disease.
This project's aim is to identify novel and potent Nrf2 activators by using the AREc32 cell line to detect ARE activation by small molecules, which will lead to the identification and development of probes to study the ARE pathway.
NIH Chemical Genomics Center [NCGC]
NIH Molecular Libraries Probe Centers Network [MLPCN]
Assay Submitter (PI): Curtis Klaassen, University of Kansas Medical Center
Quantification of ARE activation after compound treatment was measured by the Steady-Glo Luciferase (R) assay system (Promega) in AREc32_fluc stable cells. The Steady-Glo reagent acts by cell lysis and generation of a luminescent signal proportional to ARE activation, through the luciferase reporter in the AREc32 stable cell line. AREc32_fluc cells were harvested from T225 flask and resuspended in phenol red free OPTI-MEM medium with 5% FBS. Then 5 microL of 200,000 cells/mL resuspended cells were dispensed into each well of white, solid bottom, 1536-well tissue culture-treated plates using a Multidrop Combi dispenser. After overnight culture at 37 degrees C with 5% CO2, a total of 23 nL of compounds at 5 selected concentrations from the MLSMR/Sytravon or positive control (40 uM stock of CDDO-IM and 2 mM of tBHQ) in DMSO was transferred to each well of the assay plate using a pintool (Kalypsys, San Diego, CA), and the plates were further incubated at 37 degrees C with 5% CO2 for 24 hours. After that, 2 microL of Steady Glo luminescent substrate mix (Promega) was added to each well. The plate was incubated at room temperature for 30 minutes. The plates were measured on a ViewLux plate reader (PerkinElmer) with clear filter.
In general terms: In qHTS, concentration-response curves come from the screen itself.
In the case of `Cc1cc(C)c(-n2c(SCCS(=O)(=O)c3ccc(F)cc3)n[nH]c2=O)c(C)c1`, the Potency is 20.6 µM (active).

With `O=[N+]([O-])c1ccccc1C=NNc1ccccc1`, the Potency was 5.17 µM (active).

Turning to `O=C(Nc1ccc2c(c1)C(=O)NC2=O)c1cccc(C(F)(F)F)c1`, the Potency is 2.06 µM (active).

Take `CCc1nn2c(-c3ccco3)ccnc2c1-c1ccccc1`: the “activation” value is 9.08% (inactive).

As for `O=C(Nc1cc(-c2nc3ncccc3o2)ccc1Cl)c1ccco1`, the Potency is 3.66 µM (active).

On to `C=C(C)CNC(=S)N/N=C(\C)c1ccc(Cl)s1`, for which the Potency is 2.59 µM (active).

As to `O=C(Nc1nc2ccsc2c(=O)s1)c1ccco1`, the Potency was 1.3 µM (active).

For the compound `O=c1oc2ccc(Br)cc2cc1-c1nc2ccccc2o1`, the Potency is 23.1 µM (active).

As for `O=C(Nc1cccc(F)c1)c1cc(-c2ccco2)nc2ccccc12`, the Potency is 2.06 µM (active).

For `Cc1ccc(S(=O)(=O)c2nc(S(C)(=O)=O)sc2N2CCCCC2C)cc1` (stereo unspecified), the Potency was 2.06 µM (active).

Turning to `Cc1cc(-c2sccc2Br)nc(-n2cccc2)n1`, the Potency was 3.66 µM (active).

In the case of `Cc1noc(C(=O)Nc2cc(Cl)ccc2O)c1Cl`, the Potency is 2.91 µM (active).

Consider `S=C(NCc1ccco1)Nc1ccccn1`, for which the Potency is 9.2 µM (active).

Take `C#CCSc1nc(-c2ccccc2)cc(C(F)(F)F)c1C#N`: the Potency was 11.6 µM (active).

With `c1ccc(CNc2nc(NCc3ccco3)nc(N3CCOCC3)n2)cc1`, the Potency was 5.17 µM (active).

As to `Cc1ccc(O)c(NC(=O)c2cc([N+](=O)[O-])ccc2Cl)c1`, the Potency was 2.91 µM (active).

As to `O=C(CN1CCN(Cc2ccccc2Cl)CC1)N/N=C/C=C/c1ccco1`, the Potency was 2.59 µM (active).

Turning to `CCN(CC)CCNC(=O)C(Cl)=C1C(Cl)=C(Cl)C(Cl)=C1Cl`, the Potency is 3.66 µM (active).

Regarding `CCn1ncc(Br)c1C(=O)Nc1cc([N+](=O)[O-])ccc1C`, the Potency was 2.91 µM (active).

Consider `c1coc(CNc2ncnc3c2oc2ccccc23)c1`, for which the Potency is 3.66 µM (active).

As to `Cc1csc(NC(=O)c2cc(-c3ccco3)nc3ccccc23)n1`, the Potency was 2.59 µM (active).

With `CS/C(=C\C(=O)c1ccco1)Nc1ccccc1Cl`, the Potency is 4.61 µM (active).

Regarding `C=CCc1cccc(C=Nc2cc(Br)ccc2O)c1O`, the Potency was 3.26 µM (active).

For the compound `O=C(NC(=S)Nc1nc(-c2ccccc2)cs1)c1cccs1`, the Potency was 3.66 µM (active).

Take `O=C(Nc1ccc(F)cc1)c1cc2ccccc2o1`: the Potency is 3.66 µM (active).

For `O=C(CN1C(=O)S/C(=C\c2ccccc2Cl)C1=O)NC1C=CS(=O)(=O)C1` (stereo unspecified), the Potency was 18.4 µM (active).

For `O=C(CSc1ccc(-c2ccco2)nn1)N1CCCC1`, the Potency is 1.84 µM (active).

On to `O=C(Nc1ncnc2sc3c(c12)CCCCC3)c1ccco1`, for which the Potency is 0.58 µM (active).

Consider `O=c1cc(-c2ccccc2Cl)oc2c(Br)ccc(O)c12`, for which the Potency is 6.51 µM (active).

Take `Cc1cc(=O)oc2c(C(=O)/C=C\c3cccs3)c(O)ccc12`: the Potency was 9.2 µM (active).

On to `N#Cc1ccccc1N/C=C/C(=O)c1ccc(Cl)cc1`, for which the Potency is 2.31 µM (active).

For the compound `NC(=O)c1oc2ccccc2c1NC(=O)c1ccccc1`, the Potency is 2.59 µM (active).

In the case of `O=C(Nc1nnc(-c2ccccc2F)s1)Nc1ccccc1F`, the Potency is 1.84 µM (active).

Turning to `O=C(COC(=O)c1cc2ccccc2cc1O)Nc1ccccc1F`, the Potency is 20.6 µM (active).

With `Oc1ccc(Cl)cc1/C=C/c1ccc2cccc(O)c2n1`, the Potency is 4.61 µM (active).

As for `Cc1nc(-c2ccccn2)sc1C(=O)Nc1ccc(F)cc1`, the Potency was 2.31 µM (active).

With `O=C(Nc1c(O)c2ccccc2[nH]c1=O)c1ccco1`, the Potency is 7.31 µM (active).

For `O=C(CSc1ncnc2c1oc1ccccc12)c1cccs1`, the Potency is 5.17 µM (active).

As for `O=C(N/N=C/c1ccco1)Nc1ccccc1`, the Potency is 8.2 µM (active).

For the compound `Cc1cc(SCC(=O)c2cccs2)nc2ccccc12`, the Potency was 2.59 µM (active).

With `CC(=O)c1sc(Nc2ccccc2)nc1C`, the Potency is 18.4 µM (active).

With `Clc1cccc(Cl)c1/C=N\Nc1nccs1`, the Potency is 9.2 µM (active).

As for `Nc1ccc2c(Cl)cc(Cl)cc2c1`, the Potency was 2.31 µM (active).

As to `Cn1c(=O)c2nc(NCc3ccccc3)sc2n(C)c1=O`, the Potency is 1.46 µM (active).

Take `CNC(=O)C1CCN(S(=O)(=O)c2c(C)noc2/C=C/c2ccccc2F)CC1`: the Potency was 9.2 µM (active).

Take `Cc1sc(NC(=O)c2ccco2)c(CN2CCCCC2)c1C`: the “activation” value was 9.37% (inactive).

Regarding `COc1cc(C=C2Cc3ccccc3C2=O)cc(OC)c1OC`, the Potency is 9.2 µM (active).

As to `O=C(C=Cc1ccco1)c1ccc2ccccc2c1`, the Potency is 2.59 µM (active).

Take `Clc1ccc2c(NCc3ccccn3)ncnc2c1`: the Potency was 4.61 µM (active).

Turning to `CC1CCN(CC2C(=O)O[C@@H]3C[C@@]4(C)CCC[C@H](C)C4=C[C@H]23)CC(C)(C)C1` (stereo partly specified), the Potency is 5.8 µM (active).

Take `O=C(Nc1ccccc1C(=O)NCCc1ccccc1)c1ccco1`: the Potency is 2.06 µM (active).
